Screening data as filed in PubChem.
Kir21 block = blocks the mouse Kir2.1 inward-rectifier potassium channel; P35561; HEK293-Kir2.1, FluxOR thallium flux fluorescence; active compounds read low; B-score at 10 µM; 0.85% of 310,000 active; AID 1672;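 active = fluorescence ratio B-score at or below minus 3 SD of library scores, with starting-brightness B-score within 2 SD, cut at about -4.2 in these data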;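 note: channel flux triggered by added potassium and thallium sulfate stimulus; B-score of peak minus minimum fluorescence over baseline after thallium stimulus; more negative B-score means stronger Kir2.1 block with less thallium influx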
Target sequence (P35561 whole entry, looked up): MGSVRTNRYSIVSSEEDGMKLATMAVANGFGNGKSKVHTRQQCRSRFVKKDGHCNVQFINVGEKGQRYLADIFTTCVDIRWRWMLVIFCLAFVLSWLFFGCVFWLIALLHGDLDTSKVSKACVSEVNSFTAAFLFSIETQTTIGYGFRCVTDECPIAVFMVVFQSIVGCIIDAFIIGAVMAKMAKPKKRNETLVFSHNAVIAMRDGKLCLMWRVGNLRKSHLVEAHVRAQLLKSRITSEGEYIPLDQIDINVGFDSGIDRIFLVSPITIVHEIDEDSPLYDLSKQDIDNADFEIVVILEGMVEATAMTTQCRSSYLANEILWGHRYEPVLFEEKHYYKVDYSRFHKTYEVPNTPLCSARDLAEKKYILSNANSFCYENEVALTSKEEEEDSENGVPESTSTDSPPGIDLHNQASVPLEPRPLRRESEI
DNA FID counter = counter-screen for HCV NS3 helicase inhibitors: DNA intercalator displacement | DNA fluorescent intercalator displacement, fluorescence | AID 1845 | inhibition, % at 7.9 µM | 0.17% of 290,000 active; in the data active = inhibition above about 37%;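 note: 0% = vehicle and 100% = reference compound; higher means more ethidium bromide displaced from hairpin DNA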
Rce1 inh = inhibitors of yeast Ras-converting enzyme; yeast membranes, quenched prenylated peptide cleavage fluorescence; calls only; AID 2563; 0.27% of 290,000 active;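 active = fall in fluorescence gain of 50% or more versus controls, with final raw signal at or below 3038400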;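 note: plate controls were neutral control wells for no effect and wells lacking membranes for full effect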
PfM18AAP inh-1 = blocks P. falciparum M18 aspartyl aminopeptidase | recombinant PfM18AAP, H-Glu-NHMec fluorogenic cleavage | inhibition, % at 7.35 µM | 1.2% of 290,000 active;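 active = inhibition above the campaign mean inhibition over all tested compounds plus 3 SD, cut at about 28% in these data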;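 note: 0% = plate median of test compound wells and 100% = 2 mM ZnCl2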
PfM18AAP inh-2 = PfM18AAP inhibition, confirmation. recombinant PfM18AAP, H-Glu-NHMec fluorogenic cleavage. inhibition, % at 7.35 µM. 28% of 2,400 active. shares compounds with PfM18AAP inh-1;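 active = mean inhibition over replicate wells above the hit cutoff set for the earlier primary screen, cut at about 29% in these data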;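 note: 0% = median of test compound wells and 100% = 2 mM ZnCl2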
CTSL1 counter = Cathepsin L (human) inhibition, confirmation; shares compounds with PfM18AAP inh-1; purified cathepsin L1, Z-Leu-Arg-MCA fluorescence; inhibition, % at 5.96 µM; 2,400 tested, under 10 active;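 active = average inhibition across replicates above the hit cutoff set in the earlier primary screen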;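 note: 0% = median of test compound wells and 100% = Z-Phe-Ala-diazomethylketone 1 µM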
* marks the source's active call; other numbers are inactive results; i = inactive; . = not tested or not shown. Sampled rows, rich in hits. Any-hit rate of the full collection: about 2.3%.

SMILES	Kir21 block	DNA FID counter	Rce1 inh	PfM18AAP inh-1	PfM18AAP inh-2	CTSL1 counter
N#Cc1ccc(C(=O)Nn2cnnc2)cc1	-1.7	-3	i	45*	27	-3
CC(=O)N/C(=C/c1ccc([N+](=O)[O-])cc1)C(=O)O	0.83	2	.	32*	-37	-3
CCOc1ccc(C(=S)NC2CCCCC2)cc1OCC	0.33	-27	i	37*	18	-3
O=S1(=O)N=C(Nc2nncs2)c2ccccc21	0	-6	i	41*	51*	0
Cc1cccc(-n2ncc3c2CCCC3NC(=O)CCN2CCCCO2)c1C (configuration not stated)	-0.64	-32	i	2	.	.
CCCCCn1c(=O)[nH]c2cc(C(=O)NCCCN3CCCCC3CC)ccc2c1=O (configuration not stated)	-0.22	22	.	2	.	.
Cc1c([N+](=O)[O-])nnn1-c1cc(Cl)cc(Cl)c1	-1.5	12	i	-2	.	.
COc1ccc(N2CCN(CC(=O)c3ccc(O)cc3O)CC2)cc1	0.42	-8	i	37*	-6	-2
COc1cccc(/C=N/Nc2nn3cnnc3c3ccccc23)c1	1.7	-10	i	40*	-46	5
O=C(NNc1nc2ccccc2s1)C1CC1	1.9	-2	i	56*	24	-3
CCOC(=O)c1c(-c2ccc(OC)cc2)csc1/N=C/C1=C(O)CCCC1=O	2.6	-19	i	37*	-30	4
Cc1cc(C(=O)N/N=C/c2ccc(O)c(O)c2O)c(C)n1-c1ccccc1	-3.2	-24	i	49*	18	-3
Cc1ccc(N(CC(=O)NCC2CCCO2)S(=O)(=O)c2ccccc2)c(C)c1 (configuration not stated)	1.4	-24	i	-3	.	.
Cc1cccc(C2NC(=O)c3c(sc(C)c3C)N2)c1O (configuration not stated)	0.21	-4	i	52*	-30	2
CCOc1cc(/C=N/Nc2nn3cnnc3c3ccccc23)ccc1O	-3	-21	i	-12	.	.
COCCCC1CCN(C(=O)c2cc(COc3ccc(C)nc3)on2)CC1	0.34	-38	i	4	.	.
COCCCNC(=S)NNC(=S)NCCCOC	0.91	-4	i	32*	-15	-6
O=C(NC(=S)Nc1ccc2oc(=O)ccc2c1)c1cccc(Cl)c1	0.04	-19	i	10	.	.
COC(=O)c1ccc(C(c2c(C)[nH][nH]c2=O)c2c(C)[nH][nH]c2=O)cc1	-0.67	-5	i	15	.	.
CN(C)/C=N/c1nc2nccc(-c3cccc(Cl)c3)n2n1	1.3	0	.	4	.	.
CCCCN(C)C(=S)Nc1ccsc1C(=O)OC	-2	-8	i	1	.	.
O=C(COc1ccccc1Cl)Nc1nnc(S(=O)(=O)N2CCCCCC2)s1	0.52	-19	i	6	.	.
COc1cccc(C(=O)OCC(=O)c2c[nH]c3ccccc23)c1O	0.01	3	i	-10	.	.
O=[N+]([O-])c1ccccc1/C=C/C=N/n1c(-c2ccco2)n[nH]c1=S	-0.37	-13	i	32*	-15	-2
O=C(Cn1cnc([N+](=O)[O-])n1)c1ccc(O)c(O)c1	-0.06	-1	i	38*	14	0
SMILES	Kir21 block	DNA FID counter	Rce1 inh	PfM18AAP inh-1	PfM18AAP inh-2	CTSL1 counter
Cn1c(=O)c2c([nH]c(=S)n2CCCc2ccccc2)n(C)c1=O	-1.6	-19	i	44*	30*	-1
CC/C(=C/c1sc2ccccc2[n+]1CC)SC	-0.16	-2	i	46*	-32	5
COc1cccc(OC)c1C(=O)NC(=O)NNc1cc(C(F)(F)F)cc(C)n1	-1.5	-34	i	40*	-1	3
O=c1nc(N/N=C/C=C/c2ccccc2)cn[nH]1	0.65	-1	.	41*	-1	4
O=C(/C=C/c1ccccc1F)c1cccc([N+](=O)[O-])c1	-5.5*	11	i	34*	4	5
CCNc1nc(NCC)nc(Nn2cnnc2)n1	0.79	-5	i	32*	26	3
Cn1c(SCc2ccc(C#N)cc2)nnc1-c1ccncc1	-0.76	-2	i	0	.	.
O=C(Nc1cccc(Cl)c1)c1ccc(NCCCN2CCOCC2)c([N+](=O)[O-])c1	-0.04	9	i	-7	.	.
Cc1ccc(-n2c(-c3ccco3)n[nH]c2=S)cc1	0.06	-9	i	32*	-5	-5
C(=N\Nc1nn2cnnc2c2ccccc12)/c1ccco1	2.1	-1	i	44*	-23	-1
COc1cc(C(=O)Oc2c(OC)cc(C(=S)N3CCOCC3)cc2OC)cc(OC)c1OC	-0.09	-41	i	1	.	.
CSCC[C@H](NC(=O)N1CCn2c1nc1ccccc12)C(=O)N[C@@H](C(=O)O)c1ccccc1	-1.5	-25	i	51*	42*	-5
FC(F)(F)c1ccccc1/C=N/Nc1ccccn1	1.4	-5	i	4	.	.
CCc1nnc(NC(=O)CN2C(=O)/C(=C/c3cc(OC)c(OC)c(OC)c3)SC2=S)s1	0.89	-21	i	33*	-17	1
O=C(CSc1nc2ccccc2c(=O)[nH]1)c1ccc(O)c(O)c1	-2.3	9	i	65*	68*	2
NNc1nc2ccc(Cl)cc2s1	0.83	12	i	10	.	.
CCn1c(O)c(C=Nc2ccccc2)sc1=S	0.17	3	.	5	.	.
COc1ccc(OC)c(Nc2nc(=O)c3cccnc3s2)c1	.	-7	.	54*	26	-6
O=c1cc(-c2ccc(O)cc2)oc2c(O)c(O)c(O)c(O)c12	.	2	.	52*	18	2
COc1ccccc1C(=O)Nc1c(C(=O)N2CCN(C)CC2)oc2ccccc12	-1.2	14	i	-8	.	.
Cc1ccc(-c2ccc(/C=C(\C#N)C(=O)Nc3cc(C)nn3-c3ccccc3)o2)cc1	3	-3	i	-5	.	.
COc1ccc(N2C(=O)/C(=C/N(C)C)NC2=S)cc1	-0.38	-2	.	80*	69*	6
CCCC(C)c1nnc(NC(=O)C2CC(=O)N(CCc3ccc(F)cc3)C2)s1 (configuration not stated)	0.83	-41	i	41*	-9	0
Cc1cc(C)cc(C(=O)N(CCc2ccccc2)C2CC3CCC(C2)N3C)c1 (configuration not stated)	-0.95	17	i	-6	.	.
CC(Cl)C(=O)NNC(=O)CNS(=O)(=O)c1ccccc1 (configuration not stated)	-0.37	3	i	45*	20	-1
SMILES	Kir21 block	DNA FID counter	Rce1 inh	PfM18AAP inh-1	PfM18AAP inh-2	CTSL1 counter
C/C(=N\Nc1ccc(C(F)(F)F)cn1)c1ccc(S(=O)(=O)NCc2ccco2)cc1	1.9	-11	i	5	.	.
COc1cc(-c2nc(=S)[nH][nH]2)cc(OC)c1OC	0.67	4	i	35*	26	-6
Cc1cccc(NC(=O)CSc2nc3[nH]ncc3c(=O)[nH]2)c1C	0.43	-2	i	42*	28	-4
COc1cc(C(=S)N2CCOCC2)cc(OC)c1OC(=O)Cc1ccc(F)cc1	0.1	-32	i	36*	-8	1
CCOC(=O)c1cnc(SSc2ncc(C(=O)OCC)c(N)n2)nc1N	-2.4	-9	i	64*	44*	2
Cc1csc(NC(=O)CN(C)S(=O)(=O)c2cccc3cccnc23)n1	0.22	-12	i	-15	.	.
COc1cc(CNC(C)C23CC4CC(CC(C4)C2)C3)cc(OC)c1OC (configuration not stated)	-1.4	20	i	0	.	.
